Measurements published in PubChem BioAssay (Tox21).
A number with no mark means an inactive call. Records with an inconclusive call do not appear. Entries that show only a call come without a potency. The source made the active and inactive calls. Unless noted, the call rests on the fitted dose curve.

Key:
[1] = Nuclear factor erythroid 2-related factor 2/antioxidant responsive element (Nrf2/ARE) small molecule agonists: qHTS cell viability counter screen in human keratinocytes (AID 1919968; active means well fitted curve in the direction sought with a large enough effect in the repeat runs; an effect the other way counts as inactive or inconclusive; further: nearly all actives have a fitted effect of over 55% in size; further: potency means the concentration at half of the fitted maximal effect)
Summary of the method: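 Cytotoxicity was multiplexed with the Nrf2/ARE luciferase assay in the same wells. Stably transfected HaCaT keratinocytes were treated with test compounds for 23 h at 37 C. Cell viability was then measured by CellTiter-Fluor fluorescence.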

[2] = Nuclear factor erythroid 2-related factor 2/antioxidant responsive element (Nrf2/ARE) small molecule agonists: luciferase reporter gene qHTS assay in human keratinocytes (AID 1919969); further: nearly all actives have a fitted effect of over 35% in size; further: potency means the concentration at half of the fitted maximal effect
[3] = target: Gonadotropin-releasing hormone receptor (Homo sapiens) (UniProt P30968); assay: Human gonadotropin-releasing hormone receptor (GnRHR) small molecule agonists, calcium flux assay in GnRHR-HEK293 cells (AID 1920063); further: nearly all actives have a fitted effect of over 35% in size; further: potency means the concentration at half of the fitted maximal effect
Gonadotropin-releasing hormone receptor (Homo sapiens), sequence (P30968 whole entry, looked up): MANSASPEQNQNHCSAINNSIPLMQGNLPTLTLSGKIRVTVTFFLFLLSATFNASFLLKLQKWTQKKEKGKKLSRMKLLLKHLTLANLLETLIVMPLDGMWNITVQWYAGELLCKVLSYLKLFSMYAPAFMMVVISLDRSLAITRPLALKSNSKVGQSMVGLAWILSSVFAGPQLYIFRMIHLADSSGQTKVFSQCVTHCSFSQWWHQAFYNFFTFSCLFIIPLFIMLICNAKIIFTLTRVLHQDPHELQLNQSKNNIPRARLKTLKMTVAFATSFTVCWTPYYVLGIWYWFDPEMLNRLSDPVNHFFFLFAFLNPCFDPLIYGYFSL
Summary of the method: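 Agonist activity was measured as intracellular calcium flux in HEK293 cells engineered to stably express human GnRHR. After dye loading for 1 hour at 37 C, compounds in DMSO were added and fluorescence was followed for 3 minutes.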

[4] = target: KiSS-1 receptor (Homo sapiens) (UniProt Q969F8); assay: Human kisspeptin (KISS1R) small molecule agonists, calcium flux assay in KISS1R-HEK293 cells (AID 1920064; active means well fitted curve in the direction sought with a large enough effect in the repeat runs; an effect the other way counts as inactive or inconclusive; further: potency means the concentration at half of the fitted maximal effect)
KiSS-1 receptor (Homo sapiens), sequence (Q969F8 whole entry, looked up): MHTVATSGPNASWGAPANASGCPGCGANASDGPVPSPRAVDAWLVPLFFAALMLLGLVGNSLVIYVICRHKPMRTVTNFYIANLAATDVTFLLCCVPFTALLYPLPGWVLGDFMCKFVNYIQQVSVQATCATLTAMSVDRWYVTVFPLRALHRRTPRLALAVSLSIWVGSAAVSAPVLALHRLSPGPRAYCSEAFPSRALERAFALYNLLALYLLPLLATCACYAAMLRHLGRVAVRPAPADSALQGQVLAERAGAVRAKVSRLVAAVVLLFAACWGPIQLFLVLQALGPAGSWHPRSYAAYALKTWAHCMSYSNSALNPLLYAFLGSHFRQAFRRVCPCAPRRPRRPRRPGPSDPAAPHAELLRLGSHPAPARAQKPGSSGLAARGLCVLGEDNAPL
Summary of the method: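 Agonist activity is monitored as intracellular calcium rise in engineered HEK293 cells carrying human KISS1R. Cells are dye-loaded for 1 h at 37 C before compound addition, and fluorescence is recorded for 3 min.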

[5] = G protein-coupled receptor (GPCR) small molecule agonists, calcium flux assay: HEK293 wild type cell line counter screen (AID 1920065)
Summary of the method: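 Seed cells, incubate 18 h (37 C, 5% CO2); add calcium dye, 1 h at 37 C; pin-transfer compounds, ATP control or DMSO; read fluorescence 480/540 nm each second for 3 min.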

[6] = p53 small molecule agonists, cell-based qHTS assay with human liver microsomes (AID 1963577);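 further: p53 response element beta-lactamase reporter cells with liver microsomes plus NADPH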
Summary of the method: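 16 h, 37 C exposure of p53RE-bla cells to compounds with human liver microsomes and NADPH (0.5 mg/mL final each); detection via LiveBLAzer mixture, 2 h dark at room temperature.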

[7] = p53 small molecule agonists, cell-based qHTS assay with rat liver microsomes (AID 1963578)
Summary of the method: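 With rat liver microsomes and NADPH present (0.5 mg/mL final each), p53RE-bla cells are treated with compound for 16 h at 37 C. LiveBLAzer detection mixture is then applied for 2 h at room temperature in the dark.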

[8] = p53 small molecule agonists, cell-based qHTS assay with human liver microsomes: qHTS cell viability counter screen (AID 1963579); further: nearly all actives have a fitted effect of over 45% in size; further: potency means the concentration at half of the fitted maximal effect
Summary of the method: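 In this multiplexed counter screen, the reporter plates were subsequently treated with CellTiter-Glo so that cell viability, reflected by luminescence, could be recorded for p53RE-bla cells dosed 16 h with compounds under microsomal activation (HLM and NADPH).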

[9] = p53 small molecule agonists, cell-based qHTS assay with rat liver microsomes: qHTS cell viability counter screen (AID 1963580); further: nearly all actives have a fitted effect of over 45% in size; further: potency means the concentration at half of the fitted maximal effect
Summary of the method: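 After the beta-lactamase ratio was read, CellTiter-Glo was added to the same wells and luminescence measured at 30 min; cells had been treated 16 h at 37 C with compounds, rat liver microsomes and NADPH (0.5 mg/mL final each).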

[10] = p53 small molecule agonists, cell-based qHTS assay: qHTS cell viability counter screen (AID 1963581); further: nearly all actives have a fitted effect of over 45% in size; further: potency means the concentration at half of the fitted maximal effect
Summary of the method: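 Viability was counter-screened in parallel with the p53 agonist reporter by measuring intracellular ATP luminescence in the same HCT-116 p53RE-bla wells after 16 h compound treatment at 37 C.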

[11] = target: 5-hydroxytryptamine receptor 2A (Homo sapiens) (UniProt P28223); assay: 5-hydroxytryptamine receptor 2A (HTR2A) small molecule agonists, cell-based qHTS assay (AID 1963587); further: nearly all actives have a fitted effect of over 30% in size; further: potency means the concentration at half of the fitted maximal effect
5-hydroxytryptamine receptor 2A (Homo sapiens), sequence (P28223 whole entry, looked up): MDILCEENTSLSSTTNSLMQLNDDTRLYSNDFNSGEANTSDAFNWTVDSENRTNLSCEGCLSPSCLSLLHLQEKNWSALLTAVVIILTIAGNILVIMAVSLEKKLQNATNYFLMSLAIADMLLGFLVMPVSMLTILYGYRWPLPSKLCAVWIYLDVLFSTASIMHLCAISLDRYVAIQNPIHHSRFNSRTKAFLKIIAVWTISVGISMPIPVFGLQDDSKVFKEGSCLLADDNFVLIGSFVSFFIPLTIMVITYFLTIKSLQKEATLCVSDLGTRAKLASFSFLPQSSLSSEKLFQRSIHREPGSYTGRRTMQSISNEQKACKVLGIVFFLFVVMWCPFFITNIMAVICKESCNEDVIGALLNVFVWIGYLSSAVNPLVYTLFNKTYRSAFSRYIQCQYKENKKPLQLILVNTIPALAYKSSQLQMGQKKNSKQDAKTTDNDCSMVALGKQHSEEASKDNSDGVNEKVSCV
Summary of the method: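 CHO cells stably expressing human HTR2A, plated 18 h, loaded with calcium dye 1 h at 37 C. Agonist mode: compounds added and intracellular calcium fluorescence recorded kinetically for 2 min at 1 sec intervals.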

[12] = target: Muscarinic acetylcholine receptor M1 (Homo sapiens) (UniProt P11229); assay: Cholinergic receptor muscarinic 1 (CHRM1) small molecule antagonists, cell-based qHTS assay (AID 1963588); further: nearly all actives have a fitted effect of over 40% in size
Muscarinic acetylcholine receptor M1 (Homo sapiens), sequence (P11229 whole entry, looked up): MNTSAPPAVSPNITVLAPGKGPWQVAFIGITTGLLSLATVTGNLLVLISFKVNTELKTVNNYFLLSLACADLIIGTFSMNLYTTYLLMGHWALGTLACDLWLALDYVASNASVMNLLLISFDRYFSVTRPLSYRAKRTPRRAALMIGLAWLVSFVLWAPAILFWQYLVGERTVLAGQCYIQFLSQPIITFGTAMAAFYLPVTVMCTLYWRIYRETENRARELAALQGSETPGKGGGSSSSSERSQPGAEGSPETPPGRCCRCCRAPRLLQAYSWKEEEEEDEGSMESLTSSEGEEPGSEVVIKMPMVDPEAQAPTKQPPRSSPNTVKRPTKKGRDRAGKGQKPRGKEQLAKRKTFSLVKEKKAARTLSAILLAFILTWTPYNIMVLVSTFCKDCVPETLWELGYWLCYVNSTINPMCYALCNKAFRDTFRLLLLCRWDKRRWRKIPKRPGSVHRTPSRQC
Summary of the method: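 Compounds were tested at 15 concentrations in three independent runs. Dye-loaded CHRM1-CHO cells were exposed 5 min at room temperature before stimulation by acetylcholine added at 50nM. Intracellular calcium was read kinetically on FDSS for 3 min.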

[13] = target: Muscarinic acetylcholine receptor M1 (Homo sapiens) (UniProt P11229); assay: Cholinergic receptor muscarinic 1 (CHRM1) small molecule agonists, cell-based qHTS assay (AID 1963589); further: nearly all actives have a fitted effect of over 35% in size
Summary of the method: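 Cells were plated and incubated 18 h at 37 C/5% CO2, loaded with calcium dye for 1 h at 37 C, then treated with compounds in DMSO. Fluorescence was recorded kinetically at 1 sec intervals.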

[14] = target: Beta-2 adrenergic receptor (Homo sapiens) (UniProt P07550); assay: Adrenergic beta2 receptor (ADRB2) small molecule antagonists, cell-based qHTS assay (AID 1963592); further: nearly all actives have a fitted effect of over 50% in size; further: potency means the concentration at half of the fitted maximal effect
Beta-2 adrenergic receptor (Homo sapiens), sequence (P07550 whole entry, looked up): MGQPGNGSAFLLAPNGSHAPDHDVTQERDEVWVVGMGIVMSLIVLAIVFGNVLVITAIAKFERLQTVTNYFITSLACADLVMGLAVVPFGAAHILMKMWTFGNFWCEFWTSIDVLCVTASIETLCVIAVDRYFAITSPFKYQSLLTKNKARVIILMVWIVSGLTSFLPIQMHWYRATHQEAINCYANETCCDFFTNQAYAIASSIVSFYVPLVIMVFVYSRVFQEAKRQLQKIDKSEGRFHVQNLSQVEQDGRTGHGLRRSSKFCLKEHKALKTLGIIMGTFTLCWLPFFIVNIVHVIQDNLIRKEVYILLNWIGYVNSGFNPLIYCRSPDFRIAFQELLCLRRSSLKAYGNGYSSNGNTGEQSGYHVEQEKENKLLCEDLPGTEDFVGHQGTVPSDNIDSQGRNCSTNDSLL
Summary of the method: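 Assay format: CHO-ADRB2 cells, 18-20hr seeding at 37C/5% CO2, then compound plus 1nM isoproterenol agonist mix for 0.5hr RT. Homogeneous time-resolved fluorescence cAMP detection after 1hr, expressed as 665/615 nm ratio.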

[15] = target: D(2) dopamine receptor (Homo sapiens) (UniProt P14416); assay: Dopamine D2 receptor (DRD2) small molecule agonists, cell-based qHTS assay (AID 1963594); further: nearly all actives have a fitted effect of over 35% in size
D(2) dopamine receptor (Homo sapiens), sequence (P14416 whole entry, looked up): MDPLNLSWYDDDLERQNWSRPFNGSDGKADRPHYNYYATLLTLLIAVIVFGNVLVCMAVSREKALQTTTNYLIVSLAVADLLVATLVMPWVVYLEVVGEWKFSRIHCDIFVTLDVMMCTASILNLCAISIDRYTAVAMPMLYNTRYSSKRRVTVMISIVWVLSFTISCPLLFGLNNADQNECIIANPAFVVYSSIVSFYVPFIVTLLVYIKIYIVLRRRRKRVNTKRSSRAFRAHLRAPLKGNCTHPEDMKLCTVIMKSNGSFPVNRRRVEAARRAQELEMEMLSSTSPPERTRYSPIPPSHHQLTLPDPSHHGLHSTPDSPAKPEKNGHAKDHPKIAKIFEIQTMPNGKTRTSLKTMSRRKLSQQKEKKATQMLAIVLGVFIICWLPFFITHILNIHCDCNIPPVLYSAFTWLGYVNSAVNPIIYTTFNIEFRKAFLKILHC
Summary of the method: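 HEK293 cells stably expressing human DRD2, pre-treated with PDE inhibitor Ro20-1724 (0.1 mM final) and compound 10 min at room temperature, then stimulated with NKH477 (200nM […]) for 30 min. cAMP read by HTRF (665/620 nm).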

[16] = target: D(2) dopamine receptor (Homo sapiens) (UniProt P14416); assay: Dopamine D2 receptor (DRD2) small molecule antagonists, cell-based qHTS assay (AID 1963595; active means well fitted inhibition curve with a large enough effect in the signal ratio in the repeat runs, with a control signal flat; the % refers to the signal ratio; further: potency means the concentration at half of the fitted maximal effect)
Summary of the method: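 DRD2-HEK293; 0.1 mM Ro20-1724; cpd 10 min RT; NKH477 200 nM + quinpirole 12 nM, 30 min RT; HTRF cAMP (cAMP-d2/anti-cAMP cryptate), 665/620 nm ratio after 1 h.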

[17] = target: 5-hydroxytryptamine receptor 2A (Homo sapiens) (UniProt P28223); assay: 5-hydroxytryptamine receptor 2A (HTR2A) small molecule antagonists, cell-based qHTS assay (AID 1963586); further: nearly all actives have a fitted effect of over 45% in size; further: potency means the concentration at half of the fitted maximal effect
Summary of the method: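 CHO cells stably expressing human HTR2A were plated for 18 h at 37 C, then loaded with calcium dye for 1 h. Compounds were preincubated 5 min at room temperature before DOI (4 nM solution) was added. Kinetic fluorescence was read for 3 min.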

[18] = cAMP Responsive Elements (CRE) small molecule agonists, cell-based qHTS assay (AID 1963590)
Summary of the method: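 Cells carrying a CRE-driven beta-lactamase reporter (HEK 293T) are seeded, incubated overnight (18 h), and treated with test compounds for 3 h at 37 C; reporter activity is then detected with a FRET substrate after 2 h at room temperature.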

[19] = cAMP Responsive Elements (CRE) small molecule antagonists, cell-based qHTS assay (AID 1963591; active means well fitted inhibition curve with a large enough effect in the signal ratio in the repeat runs, not every such curve was filed as active; the % refers to the signal ratio)
Summary of the method: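 Cells (CRE-bla HEK 293T, DMEM with 10% dialyzed FBS and 25 mM HEPES) are seeded and incubated 18 h. Compounds are added with NKH477 agonist at 0.25 uM final for 3 h, then FRET substrate for 2 h.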

SMILES | Potency [1] | Potency [2] | Potency [3] | Potency [4] | Potency [5] | Potency [6] | Potency [7] | Potency [8] | Potency [9] | Potency [10] | Potency [11] | Potency [12] | Potency [13] | Potency [14] | Potency [15] | Potency [16] | Potency [17] | Potency [18] | Potency [19]
O=C(NC(=O)c1cc(F)c(F)cc1Cl)Nc1cc(F)ccc1N1CCC(C(=O)O)CC1 | inactive | inactive | inactive | inactive | inactive | inactive | inactive | inactive | inactive | inactive | inactive | inactive | inactive | inactive | inactive | inactive |  |  | 
CC(Oc1ccc(Oc2ncc(C(F)(F)F)cc2Cl)cc1)C(=O)O (centres undefined) | inactive | inactive | inactive | inactive | inactive | inactive | inactive | inactive | inactive | inactive | inactive | inactive | inactive | inactive | inactive |  | inactive |  | 
COc1ccc(C(c2ccc(OC)cc2)C(Cl)(Cl)Cl)cc1 | 19.2 µM (active) | 27.1 µM (active) | inactive | inactive | inactive | inactive | inactive | inactive | inactive | inactive | inactive |  | inactive | inactive |  |  | inactive |  | 
COC(=O)C(C)Oc1ccc(Oc2ccc(Cl)cc2Cl)cc1 (centres undefined) | inactive | inactive | inactive | inactive | inactive | inactive | inactive | inactive | inactive | inactive | inactive |  | inactive | inactive | inactive | inactive | inactive | inactive | inactive
[F][Sn]([c]1ccccc1)([c]1ccccc1)[c]1ccccc1 | 0.864 µM (active) | 0.545 µM (active) | 34.7 µM (active) | inactive | inactive | inactive | inactive | 2.29 µM (active) | 11.5 µM (active) | 2.89 µM (active) | 30.9 µM (active) |  |  | inactive | inactive | 2.73 µM (active) | inactive |  | 
CC(=O)c1ccc(-c2ccccc2)cc1 | inactive | inactive | inactive | inactive | inactive | inactive | inactive | inactive | inactive | inactive | inactive | inactive | inactive | inactive | inactive | inactive |  | inactive | inactive
CCC[CH2][Sn]([CH2]CCC)([CH2]CCC)[O]C(=O)c1ccccc1 | 1.09 µM (active) | 0.969 µM (active) | 4.9 µM (active) | 19.5 µM (active) | inactive | inactive | inactive | 3.24 µM (active) | 4.58 µM (active) | 1.62 µM (active) | 21.9 µM (active) |  |  | 0.864 µM (active) | inactive | 4.86 µM (active) | 1.33 µM (active) |  | 
N#CC(CCc1ccc(Cl)cc1)(Cn1cncn1)c1ccccc1 (centres undefined) | inactive | inactive | inactive | inactive | inactive | inactive | inactive | inactive | inactive | inactive |  |  | inactive |  | inactive |  | inactive |  | 
O=c1[nH]oc2c1CCNC2 | inactive | inactive | inactive | inactive | inactive | inactive | inactive | inactive | inactive | inactive | inactive | inactive | inactive | inactive | inactive | inactive | inactive | inactive | inactive
